RGS7-Gao reg – modulates binding of RGS7 to human Galphao; P09471; Multiplexed bead flow cytometry; actives lie on both sides; binding response (% of control), % at 10 µM; 220,000 compounds, 0.35% hits; AID 1439; in the data active = binding response below about 49% or above about 150%; inconclusive = no clear call, values can overlap the other calls; inactive = in between;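 also: fluorescent Galphao held in activated GDP-AlF4 state binding bead-coupled RGS7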
RGS16-Gao – regulators of human RGS16-Galphao interaction | O15492+P09471 | binding response (% of control), % at 10 µM | bead-based flow cytometry RGS16-Galphao binding, fluorescence; actives lie on both sides | 220,000 compounds, 0.38% hits;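 also: Galphao activated by GDP with aluminum fluoride before binding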
Target sequence (O15492 whole entry, looked up): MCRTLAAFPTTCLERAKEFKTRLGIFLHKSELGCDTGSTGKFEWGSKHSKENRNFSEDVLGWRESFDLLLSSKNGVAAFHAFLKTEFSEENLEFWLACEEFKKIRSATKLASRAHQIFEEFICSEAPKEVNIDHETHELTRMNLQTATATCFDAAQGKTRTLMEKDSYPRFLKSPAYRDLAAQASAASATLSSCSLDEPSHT
Target sequence (P09471 whole entry, looked up): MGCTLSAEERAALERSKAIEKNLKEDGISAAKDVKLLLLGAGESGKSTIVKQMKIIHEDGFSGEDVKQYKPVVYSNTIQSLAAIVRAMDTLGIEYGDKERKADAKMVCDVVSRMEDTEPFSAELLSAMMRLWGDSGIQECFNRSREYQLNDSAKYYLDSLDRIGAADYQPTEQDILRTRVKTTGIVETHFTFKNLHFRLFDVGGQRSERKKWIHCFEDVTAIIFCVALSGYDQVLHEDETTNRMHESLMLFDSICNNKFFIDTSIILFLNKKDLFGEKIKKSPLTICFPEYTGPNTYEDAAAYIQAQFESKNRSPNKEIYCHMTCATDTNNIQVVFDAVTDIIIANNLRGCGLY
Avidin fluor – avidin bead compound fluorescence profile; Avidin beads, compound fluorescence 488/530 nm, flow cytometry; hits give high values; fluorescence (KMESF) at 10 µM; 220,000 compounds, 0.38% hits; AID 1775; in the data active = fluorescence above about 47
RGS4-Gao reg – modulates binding of RGS4 to human Galphao; P09471; Multiplexed bead flow cytometry; actives lie on both sides; binding response (% of control), % at 10 µM; 220,000 compounds, 0.33% hits; AID 1415; in the data active = binding response below about 49% or above about 150%; inactive = in between;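 also: fluorescent Galphao activated with aluminum fluoride binding bead-coupled RGS4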
RGS8-Gao – regulators of human RGS8-Galphao interaction; P09471; multiplexed bead flow cytometry, RGS8-Galphao binding; actives lie on both sides; response (percent of control binding), % at 10 µM; 220,000 compounds, 0.34% hits; in the data active = response below about 60% or above about 140%; inactive = in between;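 also: Galphao activated as the GDP aluminium fluoride complex binding bead-coupled RGS8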
GSH fluor – compound fluoresces at 488/530 nm on GSH beads; GSH beads flow cytometry, compound fluorescence 488/530 nm; hits give high values; 190,000 compounds, 0.25% hits; AID 1776; fluorescence (KMESF) at 10 µM; in the data active = fluorescence above about 89;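 also: glutathione beads carrying GST-tagged Bcl family fusion proteins plus one bare bead set; values are compound well signal with DMSO vehicle wells as background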
RGS-Gao – modulates binding between human RGS4 and Galphao; RGS4–Galpha-o binding response, % at 10 µM; multiplexed bead flow cytometry, RGS–Galpha-o binding; shares compounds with RGS16-Gao; 1,600 compounds, 99% hits;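 also: fluorescently labeled Galpha-o bound to GDP with aluminium fluoride binding biotinylated RGS beads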
Avidin counter – interferes with biotinylated probe binding to avidin beads; shares compounds with RGS16-Gao; streptavidin beads, fluorescein-biotin binding, flow cytometry; inhibition, % at 10 µM; 1,700 tested, under 10 active;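 active = inhibition above 50%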;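 also: median green fluorescence of gated singlet beads compared with DMSO control wells; 0% = DMSO wells and 100% = complete loss of bead fluorescence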
RGS8-Gao single – RGS8-Galphao interaction regulation, single point confirmation; shares compounds with RGS16-Gao; bead-based flow cytometry RGS8-Galphao binding, fluorescence; actives lie on both sides; binding response (% of control), % at 10 µM; 1,700 compounds, 3% hits; in the data active = binding response below about 72% or above about 130%; inactive = in between;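 also: Galphao activated as GDP AlF4 complex before binding bead RGS8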
RGS7-Gao single – confirmation of regulators of human RGS7-Galphao interaction; shares compounds with RGS16-Gao; bead-based flow cytometry RGS7-Galphao binding; actives lie on both sides; response (percent of control binding), % at 10 µM; 1,700 compounds, 7.8% hits; AID 1837; in the data active = response below about 75% or above about 130%; inactive = in between;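 also: fluorescent Galphao activated with GDP and aluminum fluoride binding bead-coupled RGS7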
RGS16-Gao single – RGS16-Galphao interaction regulation, single point confirmation; shares compounds with RGS16-Gao; bead-based flow cytometry, RGS16-Galphao binding; actives lie on both sides; response (% of control binding), % at 10 µM; 1,700 compounds, 4% hits; AID 1838; in the data active = response below about 74% or above about 130%; inactive = in between;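 also: Galphao activated as the GDP aluminium fluoride complex binding bead-coupled RGS16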
RGS4-Gao confirm – confirmation of regulators of human RGS4-Galphao interaction; shares compounds with RGS16-Gao; RGS4-Galphao binding, multiplexed bead flow cytometry; actives lie on both sides; binding response (% of control), % at 10 µM; 1,700 compounds, 4% hits; AID 1840; in the data active = binding response below about 74% or above about 130%; inactive = in between
RGS19-Gao single – confirmation of regulators of human RGS19-Galphao interaction; bead-based flow cytometry RGS19-Galphao binding; actives lie on both sides; 1,700 compounds, 5% hits; response (percent of control binding), % at 10 µM; shares compounds with RGS16-Gao; in the data active = response below about 50% or above about 160%; inactive = in between;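 also: 100% = no compound control and 0% = blank background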
* hit, by the source's call; ? = inconclusive; . = not tested or not shown; [ ] = dose if it differs, or a comment. In the library only some 1.2% were active in any assay of this set; here they are far more common. Unless noted, no rule for the calls is given here.

SMILES | RGS7-Gao reg | RGS16-Gao | Avidin fluor | RGS4-Gao reg | RGS8-Gao | GSH fluor | Avidin counter | RGS8-Gao single | RGS7-Gao single | RGS16-Gao single | RGS4-Gao confirm | RGS19-Gao single | others
Cc1noc(C)c1S(=O)(=O)NC1CCN(Cc2ccccc2)CC1 | 106 | 183*[activator] | 5 | 108 | 121 | 19 | . | . | . | . | . | . | RGS-Gao=108*
O=C(NN1CCN(Cc2ccccc2)CC1)c1ccc(N2CCOCC2)c([N+](=O)[O-])c1 | 100 | 110 | 9 | 102 | 104 | 12 | . | . | . | . | . | .
COc1cc(C)nc(NC(=S)N(C)C(=O)c2ccccc2)n1 | ? | 98 | 7 | 96 | 101 | . | . | . | . | . | . | .
Cc1cc(=O)n2cccc(O)c2n1 | 101 | 110 | 11 | 103 | 104 | 9 | . | . | . | . | . | .
O=c1[nH]c2ccccc2nc1C(F)(F)F | ? | 167 | 6 | 173*[activator] | 137 | . | -1 | 93 | 89 | 91 | 94 | 101
Cc1noc(C)c1N=Nc1ccc(Br)cc1C(=O)O | 103 | 95 | 7 | 100 | 99 | 15 | . | . | . | . | . | .
Cc1oc2ccc(O)c(CN(C)C)c2c1C(=O)c1ccccc1 | 122 | 275 | 16 | 123 | 153*[activator] | 12 | 1 | 100 | 100 | 98 | 97 | 108 | RGS-Gao=123*
Cc1ccc(C)c(NC(=S)N/N=C2\CCc3ccccc32)c1 | ? | 47 | 2 | 45* | 60 | . | 0 | 97 | 96 | 98 | 97 | 113
O=C1NCC(O)=C1C=NC12CC3CC(CC(C3)C1)C2 | 100 | 106 | 13 | 102 | 107 | 30 | 1 | 101 | 100 | 100 | 100 | 91
COCc1cc(/C=N\NC(=O)Cc2ccc(OC)cc2)ccc1OC | 98 | 21* | 1 | 92 | 70 | 10 | -1 | 103 | 103 | 100 | 100 | 109 | RGS-Gao=92*
CCOC(=O)C1CCN(C(=O)CSc2ccc(Br)cc2)CC1 | 110 | 106 | 15 | 111 | 100 | 14 | . | . | . | . | . | .
CCSc1ccccc1C(=O)NCc1cccnc1 | 81 | 101 | 22 | 94 | 59* | 25 | -1 | 100 | 67* | 90 | 73* | 85 | RGS-Gao=94*
CCc1cccc(CC)c1NC(=O)CSc1nc2ccc(N3C(=O)C4C(C3=O)[C@H]3C=C[C@@H]4C3)cc2s1 (some centres not stated) | 103 | 97 | 24 | 100 | 101 | 11 | . | . | . | . | . | .
CC(=O)N1CCN(CC(=O)Nc2cc(S(=O)(=O)N3CCOCC3)ccc2C)CC1 | ? | 100 | 11 | 100 | 100 | 14 | . | . | . | . | . | .
Cc1nn(C(=O)c2cccs2)c(C)c1CN1C(=O)c2ccccc2C1=O | 96 | 101 | 7 | 104 | 102 | 40 | . | . | . | . | . | .
Cc1ccc(C2=C(CC(=O)O)C(=O)CC2)cc1 | 91 | 22* | 6 | 92 | 76 | 7 | 0 | 103 | 104 | 101 | 101 | 147 | RGS-Gao=92*
COC(=O)C1=C(C)NC2=C(C(=O)CCC2)C1c1ccc(-c2ccsc2C(=O)OC)o1 (configuration not stated) | ? | 102 | 3 | 102 | 100 | . | . | . | . | . | . | .

Assay outcomes deposited in PubChem by NMMLSC.
